Laboratory results from PubChem BioAssay (NCATS).
Inconclusive results are not listed. A call without a number means that no potency is given here. Activity calls are given as the source filed them. Unless noted, the call rests on the fitted dose curve; in most records, active means well fitted curve in the direction sought with a large enough effect; inconclusive means small, poorly fitted or top-dose-only effect, or another doubt; inactive means no such curve, though single readings can be large; an effect the other way counts as inactive or inconclusive. Where a SMILES comes first, the peptide text is derived from it. [ ]: non-standard residue; d: D form. Ala(indol-2-yl) = N[C@@H](Cc1cc2ccccc2[nH]1)C(=O)O; Aib = CC(C)(N)C(=O)O

Legend:
[1] = system: Zika virus NS2B-NS3 protease (unlinked complex); assay: Primary screen GU Rhodamine qHTS for Zika virus inhibitors: Unlinked NS2B-NS3 protease assay (AID 1347159); further: nearly all actives have a fitted effect of over 60% in size; further: potency means the concentration at half of the fitted maximal effect
Outline: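 Unlinked NS2B/NS3, 25 nM; Rhod110 peptide, 1.5 microM; compounds, up to 114 microM. Reaction run 15 min at RT in 10 mM Tris-HCl pH 8.0, 0.01% Tween 20; kinetic fluorescence change fitted with a 4-parameter Hill model.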

[2] = system: Zika virus NS2B-NS3 protease (linked construct); assay: Primary screen NINDS Rhodamine qHTS for Zika virus inhibitors (AID 1347160); further: nearly all actives have a fitted effect of over 55% in size; further: potency means the concentration at half of the fitted maximal effect
Outline: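 Single-chain NS2B-NS3 protease, 25 nM, pH 8.0; compounds preincubated 15 min. Activity: Rhodamine110 release from 1.5 microM substrate over 15 min, room temperature, data fitted to 4-parameter Hill.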

[3] = target: Calcium and integrin-binding protein 1 (Homo sapiens) (UniProt Q99828); assay: Primary qHTS for Identification of Calcium Integrin Binding Protein 1 (CIB1) Competitor (AID 1508620);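 further: GST tagged CIB1 binding a fluorescein labelled alphaIIb integrin peptide tracer; top concentration of the series differs between compounds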
Outline: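 CIB1-GST (1 uM final) and compound incubated 15 min at room temperature before adding FITC-alphaIIb peptide tracer (100 nM final). Competition for binding read by fluorescence polarization (ex 480, em 540) after another 15 min at room temperature.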

KB-3-1 = assay: Cytotoxic Profiling of Annotated Libraries Using Quantitative High-Throughput Screening (AID 1296008); conditions: Five cell lines viability, CellTiter-Glo ATP luminescence, 48-72 h; max response: stronger effect = lower value; further: nearly all actives have a fitted effect of over 60% in size; further: potency means the concentration at half of the fitted maximal effect
Outline: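 Cytotoxicity was measured as CellTiter-Glo ATP luminescence, read after 10 min at room temperature. Compound treatment of the cells lasted 48 or 72 hr at 37 degrees Celsius in a qHTS format.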

HACAT = assay: qHTS assay to identify novel small-molecules to repurpose for Merkel cell carcinoma treatment (AID 1296009); conditions: MCC and control cell lines, CellTiter-Glo viability, 72 h; at 44.8 µM (top of the series) unless noted; further: nearly all actives have a fitted effect of over 60% in size
Outline: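 Cell viability measured by CellTiter-Glo following 72 hr compound treatment at 37 degree celsius, with NPC and MIPE libraries tested in 8- and 11-point concentration series.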

CAOV3 = assay: Primary qHTS to identify gynecologic anti-cancer compounds using libraries of approved drugs and bioactive compounds (AID 1345084); conditions: Gynecologic cancer cell panel viability, ATPlite luminescence, 48 h; series mostly up to 57.5 µM; further: nearly all actives have a fitted effect of over 55% in size; further: potency means the concentration at half of the fitted maximal effect
Outline: (§1)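 Five-concentration response, 48 h; readout is ATP-driven luciferase luminescence.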

JEG-3 = assay: as above; conditions: Gynecologic cancer cell panel viability, ATPlite luminescence, 48 h; series mostly up to 57.5 µM
Outline: as §1

SKOV3 = assay: as above; conditions: Gynecologic cancer cell panel viability, ATPlite luminescence, 48 h; series mostly up to 57.5 µM
Outline: as §1

[4] = Primary fluorescence-based thiol-reactive (MSTI) qHTS assay for identification of artifact compounds. (AID 1845221);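 further: thiol-reactive compounds lower the probe fluorescence signal; nearly all actives have a fitted effect of over 65% in size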
Outline: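 In PBS pH 7.4 with 2% DMSO, each compound met 4 uM MSTI for one hour at ambient temperature, shielded from light, before fluorescence detection.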

[5] = Primary redox qHTS assay for identification of artifact compounds. (AID 1845223)
Outline: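 Redox-cycling detection via DTT (250 uM final) oxidation coupled to Amplex Red (25 uM)/HRP (250 mU/mL) in HBSS. 15 min preincubation plus 30 min after DTT, room temperature. Ex/Em 525/598 nm; 4-parameter Hill fit against DMSO and 10 uM DA3003.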

[6] = P-glycoprotein substrates identified in KB-3-1 adenocarcinoma cell line, qHTS therapeutic library screen (AID 1346986); further: nearly all actives have a fitted effect of over 60% in size
Outline: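 Dose-response cytotoxicity, KB-3-1 vs P-gp-high KB-8-5-11, no colchicine in assay medium. Read: CellTiter-Glo at 72 h.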

[7] = qHTS Assay for Lipid Storage Modulators (AID 1519; calls by dose curve); conditions: Drosophila S3 cells, BODIPY lipid droplet/cell ratio, laser cytometry, cells loaded with oleic acid
Outline: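 Cells seeded at 5,000 per well were treated with compounds over a concentration series and loaded with oleic acid (400 uM, as added). Lipid droplet fluorescence (488 nm excitation, 500-530 nm channel) was read by laser-scanning cytometry and normalized to 20 uM Triacsin C.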

Chain of Calcium and integrin-binding protein 1 (Homo sapiens) (Q99828 whole entry, looked up): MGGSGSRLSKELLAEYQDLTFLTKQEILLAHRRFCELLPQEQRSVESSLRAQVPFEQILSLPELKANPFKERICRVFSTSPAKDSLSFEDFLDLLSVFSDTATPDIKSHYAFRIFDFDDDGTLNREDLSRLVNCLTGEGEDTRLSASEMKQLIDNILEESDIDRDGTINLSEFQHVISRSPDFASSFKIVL

SMILES: COC(=O)[C@]12CCCC(C)(C)C1CCc1cc(C(C)C)c(O)c(O)c12 (stereo partly specified)
- Potency [1]: 4470 nM (active)
- Potency [2]: 14100 nM (active)
- Potency [3]: inactive
- max response (KB-3-1): -12.9% (inactive)
- outcome (HACAT): inactive
- Potency (CAOV3): inactive
- Potency (JEG-3): inactive
- Potency (SKOV3): inactive

SMILES: C=CC/C=C\C/C=C\CCCCCCCc1cc(O)cc(O)c1
- Potency [2]: inactive
- Potency [3]: inactive
- Potency [4]: inactive
- Potency [5]: inactive
- max response (KB-3-1): -0.409% (inactive)
- outcome (HACAT): inactive
- Potency (CAOV3): inactive
- Potency (JEG-3): inactive
- Potency (SKOV3): inactive

SMILES: C=C1[C@@H](C)[C@H]2[C@H](Cc3ccccc3)NC(=O)[C@]23[C@H](OC(C)=O)/C=C/[C@](C)(O)C(=O)[C@@H](C)C/C=C/[C@H]3[C@@H]1O
- Potency [2]: inactive
- Potency [3]: inactive
- Potency [4]: inactive
- Potency (KB-3-1): 2590 nM (active)
- Potency (JEG-3): inactive

SMILES: C[C@H]1O[C@@H](O[C@H]2CC[C@]3(C=O)C4CC[C@]5(C)[C@@H](C6=CC(=O)OC6)CC[C@]5(O)[C@@H]4CC[C@]3(O)C2)C[C@@H](O)[C@@H]1O (stereo partly specified)
- Potency [2]: inactive
- Potency [3]: inactive
- Potency [4]: inactive
- Potency [5]: inactive
- Potency (KB-3-1): 89.3 nM (active)
- Potency (CAOV3): 112 nM (active)
- Potency (SKOV3): 112 nM (active)

SMILES: C[C@H]1O[C@@H](n2cnc3c(N)ncnc32)C[C@@H]1O
- Potency [6]: inactive
- Potency [1]: inactive
- Potency [2]: inactive
- Potency [4]: inactive
- Potency [5]: inactive
- outcome (KB-3-1): inactive
- Potency (JEG-3): inactive
- Potency (SKOV3): inactive

SMILES: C[C@H](CCC(=O)O)C[C@H](C)C[C@H](C)C(=O)/C=C(\O)[C@H](C)C[C@H](C)C/C=C/[C@@H](C)[C@@H](O)[C@@H](C)[C@@H](O)C[C@@H]1CC[C@@](C)([C@H]2CC[C@@](C)([C@@H](C)O)O2)O1
- Potency [2]: inactive
- Potency [3]: inactive
- Potency [4]: inactive
- Potency [5]: inactive
- Potency (KB-3-1): 8930 nM (active)
- Potency (CAOV3): inactive
- Potency (JEG-3): inactive

SMILES: CC(C)(NC(=O)[C@@H](N)Cc1ccc(O)cc1)C(=O)N[C@@H](Cc1cc2ccccc2[nH]1)C(=O)N[C@@H](Cc1ccccc1)C(=O)O (H-Y[Aib][Ala(indol-2-yl)]F-OH)
- outcome [6]: inactive [at 9.29 µM]
- activity change, negative = inhibition [2]: -10.9% [at 10.7 µM] (inactive)
- redox activity (% of DA3003) [5]: 9.88% [at 11.5 µM] (inactive)
- outcome (KB-3-1): inactive
- activity change, negative = cytotoxicity (CAOV3): 2.52% [at 11.6 µM] (inactive)
- activity change, negative = cytotoxicity (JEG-3): -21.6% [at 11.6 µM] (inactive)
- activity change, negative = cytotoxicity (SKOV3): -8.69% [at 11.6 µM] (inactive)

SMILES: CC1CCCC(=O)CCC/C=C/c2cc(O)cc(O)c2C(=O)O1 (stereo unspecified)
- activity change, negative = inhibition ([7]; at 57.5 µM (top of the series)): -7.32% (inactive)
- max response ([7]; measured here: cell count channel max response): 9.42%
- max response ([7]; measured here: lipid channel max response): 4.67%
- Potency [6]: inactive
- Potency [2]: inactive
- Potency [3]: inactive
- outcome (KB-3-1): inactive
- Potency (CAOV3): inactive
- Potency (JEG-3): inactive
- Potency (SKOV3): inactive
